Among the data in PubChem BioAssay (EPA / NIEHS) are outcome and AC50 values, retold here.

Experiment [1] in a line: Tanguay_ZF_120hpf_PE_legacy: (Legacy) Oregon State University Tanguay Lab 120 Hour Post-fertilization zebrafish Assay for Pericardial Edema (AID 2283640). The method in brief:
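Static waterborne exposure, 5D wild-type embryos, 28C, to 120 hpf; final DMSO 0.64% (vol/vol). Binary PE call at 120 hpf by brightfield; fitted upward vs DMSO baseline. 5uM trimethyltin chloride as positive control.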

A short description of experiment [2]: Tanguay_ZF_120hpf_PFIN_legacy: (Legacy) Oregon State University Tanguay Lab 120 Hour Post-fertilization zebrafish Assay for Pectoral Fin Malformation (AID 2283648).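 Also: each larva judged yes or no for fin defect by brightfield with dead larvae skipped.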 Summed up: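 Dechorionated Tropical 5D wild-type zebrafish embryos, one per well, statically exposed from 6 to 120 hpf at 28C with 0.64% DMSO final. Pectoral fin malformation scored present/absent by brightfield at 120 hpf; not scored in dead embryos.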

A short description of experiment [3]: Tanguay_ZF_120hpf_CFIN_legacy: (Legacy) Oregon State University Tanguay Lab 120 Hour Post-fertilization zebrafish Assay for Caudal Fin Malformation (AID 2283649). Summed up: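 Dechorionated 5D wild-type zebrafish, static exposure 6–120 hpf, 28C, sealed and dark, 0.64% v/v DMSO final. Binary fin-malformation call at 120 hpf, brightfield; gain of signal vs DMSO baseline.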

Experiment [4] in a line: Tanguay_ZF_120hpf_PIG_legacy: (Legacy) Oregon State University Tanguay Lab 120 Hour Post-fertilization zebrafish Assay for Pigmentation Malformation (AID 2283650). The method in brief:
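Dechorionated Tropical 5D wild-type embryos, one per well from 6 hpf, statically exposed at 28C in the dark until 120 hpf, 0.64% DMSO final. Pigmentation scored present/absent by brightfield microscopy; dead embryos not scored; fitted versus DMSO.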

A short description of experiment [5]: Tanguay_ZF_120hpf_CIRC_legacy: (Legacy) Oregon State University Tanguay Lab 120 Hour Post-fertilization zebrafish Assay for Circulatory Malformation (AID 2283651). Summed up: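 Dechorionated wild-type 5D zebrafish embryos, one per well, statically exposed from 6 to 120 hpf at 28C with 0.64% DMSO; circulatory malformation scored present/absent by brightfield microscopy at 120 hpf, dead embryos excluded.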

Experiment [6] is described as follows: Tanguay_ZF_120hpf_SWIM_legacy: (Legacy) Oregon State University Tanguay Lab 120 Hour Post-fertilization zebrafish Assay for Swim Bladder Malformation (AID 2283654).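 Also: swim bladder malformation in each larva scored yes or no under brightfield.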 The method in brief:
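Dechorionated wild-type Tropical 5D zebrafish embryos, one per well from 6 hpf, were statically exposed at 28C until 120 hpf in 0.64% DMSO. Swim bladder malformation scored as present/absent by brightfield microscopy; not scored in dead larvae.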

Experiment [7] is described as follows: Tanguay_ZF_120hpf_TRUN_legacy: (Legacy) Oregon State University Tanguay Lab 120 Hour Post-fertilization zebrafish Assay for Truncated Body (AID 2283655). Summed up:
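Whole-embryo zebrafish screen: dechorionated 5D embryos, static exposure 6–120 hpf, 28C, sealed foil-covered plates, 0.64% DMSO. Binary truncation call; gain of signal versus DMSO baseline.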

A short description of experiment [8]: Tanguay_ZF_120hpf_TR_legacy: (Legacy) Oregon State University Tanguay Lab 120 Hour Post-fertilization zebrafish Assay for Touch Response (AID 2283667). The method in brief:
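Tropical 5D wild-type zebrafish embryos statically exposed to 120 hpf at 28°C, sealed and dark-covered, 0.64% DMSO final; touch response scored as present/absent by brightfield microscopy at 120 hpf. Trimethyltin chloride 5 uM positive control; dead embryos not scored.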

The nature of experiment [9]: CCTE_Padilla_ZF_144hpf_TERATOSCORE: (Legacy) CCTE's 144 Hour Post-fertilization zebrafish Assay Teratoscore, Padilla Lab (AID 2283679; active = hit-call score of the fitted dose curve at least 0.9, where 1 is the maximum; inactive = score below 0.9;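 as to AC50: zebrafish embryos with chorions exposed by immersion from 6-8 hpf to 5 dpf with daily renewal; teratogenicity score from eye scoring of death hatching and malformations at 144 hpf; higher score means more developmental defects relative to DMSO baseline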). Summed up:
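Larvae scored by eye at 144 hpf for death, hatching and malformations after a day in clean Hanks'. Before that, daily-renewed exposure at 80 uM (0.4% DMSO, 26C) from roughly 6-8 hpf through 5 dpf, 4 embryos per chemical.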

The nature of experiment [10]: Tanguay_ZF_120hpf_SOMI_legacy: (Legacy) Oregon State University Tanguay Lab 120 Hour Post-fertilization zebrafish Assay for Somite Malformation (AID 2283647). Summed up:
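Binary brightfield scoring of somite defects at 120 hpf in 5D wild-type larvae; one dechorionated embryo per well, static exposure from 6 hpf, 28C, sealed and dark. Final DMSO 0.64%; trimethyltin chloride 5uM positive control.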

The nature of experiment [11]: Tanguay_ZF_120hpf_NC_legacy: (Legacy) Oregon State University Tanguay Lab 120 Hour Post-fertilization zebrafish Assay for Notochord and Tail Malformation (AID 2283656). Summed up:
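Dechorionated Tropical 5D wild-type zebrafish embryos, one per well from 6 hpf, statically exposed to 120 hpf at 28C in 0.64% DMSO final. Notochord distortion scored present/absent by brightfield; dead embryos excluded.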

The test system of experiment [12] is Thyroperoxidase (TPO), gene 54314. The experiment can be described thus: CCTE_Simmons_AUR_rTPO: CCTE's Amplex UltraRed Assay for Thyroperoxidase (TPO) Inhibition, Simmons Lab (AID 2283662).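 Also: potency for loss of signal meaning inhibition of peroxidase activity.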 The method in brief: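 Cell-free peroxidase activity assay using rat thyroid gland microsomes with excess H2O2 (300 uM) and 25 uM Amplex UltraRed. Compounds tested from 5 nM to 87.5 uM; fluorescence measured after 30 min at 37C, analysed relative to DMSO baseline.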

The nature of experiment [13]: CCTE_Simmons_CellTiterGLO_HEK293T: Viability Assessment in CCTE's Assays for Thyroperoxidase (TPO) Inhibition, Simmons Lab (AID 2283665).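 As to AC50: cells exposed to compound for 24 h before readout; actives reduce ATP signal below DMSO vehicle meaning cytotoxicity.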 Summed up: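 HEK293T cells in DMEM with 1% FBS, dosed 24 h at 37C with 8 concentrations, 5 nM–87.5 uM final, 0.5% DMSO. ATP measured by CellTiter Glo luminescence; loss of signal vs DMSO, three biological replicates.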
Background: Cellular ATP, detected with luciferase, serves as a proxy for viable cell number.

Experiment [14] can be described thus: STM_H9_OrnithineISnorm_perc: Stemina devTOX quickPredict H9 human embryonic stem cell (hESC)-based Assay for Ornithine (ORN) Metabolite Biomarker, Normalized (AID 2283712; active = hit-call score of the fitted dose curve at least 0.9, where 1 is the maximum; inactive = score below 0.9;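 also: ornithine released into spent medium during last day measured by mass spectrometry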). The method in brief:
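Undifferentiated H9 hESCs exposed 72 h with daily media and compound renewal; final 24-h conditioned medium analysed by UPLC-HRMS. Ornithine peak area normalised to spiked C13 standard and to median 0.1% DMSO control; viability by CellTiter-Fluor.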

Experiment [15] in a line: Tanguay_ZF_120hpf_BRAI_legacy: (Legacy) Oregon State University Tanguay Lab 120 Hour Post-fertilization zebrafish Assay for Brain Malformation (AID 2283641). The method in brief:
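Read-out: binary brain morphology call at 120 hpf (brightfield), fitted in gain-of-signal direction vs DMSO. Wild-type Tropical 5D embryos, static exposure, 28C, 0.64% DMSO final; 5uM trimethyltin chloride as positive control.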

Where “and” joins values, the source holds several entries; their conditions need not be identical. Equal entries are not always repeated. Results filed as inconclusive are left out. Calls of active or inactive are those of the source. The calls were made as follows, unless noted: active = hit-call score of the fitted dose curve at least 0.9, where 1 is the maximum; inconclusive = response in the unintended direction; inactive = score below 0.9.

Broadly, the AC50 is the midpoint of the concentration-response curve, whichever way the signal moves. As for `COc1ccc(OC(F)(F)F)cc1CN[C@H]1CCCN[C@H]1c1ccccc1`, the call in experiment [1], in experiment [2], in [3], in experiment [4], in experiment [5] and in experiment [6] was inactive. In addition, the compound was classed as inactive in [7] and in experiment [8]. The AC50 in experiment [9] was 56.5 µM (active).
Regarding `Cn1cnc2c1c(=O)[nH]c(=O)n2C`, the call in experiment [10], in experiment [2], in experiment [4], in experiment [5], in experiment [6] and in experiment [11] was inactive. In experiment [8], the compound was called inactive.
Consider `O=C1O[C@H]([C@H](O)CO)C(O)=C1O`, for which the compound was classed as inactive in experiment [10], in [2], in [3], in experiment [4], in experiment [5] and in [6]. For the same compound, the compound was called inactive in experiment [7], in [11], in experiment [13], in [8] and in experiment [9]. The concentration at half-maximal activity (AC50) in [12] is 43.8 µM (active).
Turning to `N[C@@H](Cc1c[nH]c2ccccc12)C(=O)O`, the compound was classed as inactive in experiment [10], in experiment [2], in experiment [3], in experiment [4], in [5] and in [6]. The result in experiment [7], in [11], in [8], in [9] and in experiment [14] was inactive.
With `O=NO`, the outcome in experiment [1], in experiment [10], in [3], in [4], in experiment [5] and in experiment [11] was inactive. In addition, the call in experiment [8] and in experiment [14] was inactive.
As to `CC(=O)CC(c1ccccc1)c1c(O)c2ccccc2oc1=O` (stereo not given), the result in experiment [10], in experiment [2], in [3], in [4], in experiment [5] and in experiment [6] was inactive. Also, the call in experiment [7], in [8] and in experiment [14] was inactive. Besides, in experiment [9], the AC50 is 39.6 µM (active).
`CCN(CC)CCOc1ccc(C(=C(Cl)c2ccccc2)c2ccccc2)cc1`: the result in experiment [1], in experiment [3], in [5], in [6], in experiment [7] and in experiment [11] was inactive. Also, the figures for the AC50 in [9] and in [14] were 1.56 µM (active) and 6.22 µM (active), respectively.
`O=Cc1ccccc1C=O`: the call in experiment [1], in experiment [10], in [3], in experiment [4], in experiment [5] and in experiment [7] was inactive. Moreover, the call in [11], in experiment [8] and in [14] was inactive. Besides, the results for the concentration at half-maximal activity (AC50) in experiment [12], in experiment [13] and in [9] were 41.8 µM (active), 4.91 µM (active) and 1.15 µM (active), respectively.
Take `CCCC(=O)O`: the compound was classed as inactive in experiment [1], in experiment [10], in [2], in [3], in [5] and in experiment [6]. The call in experiment [7], in experiment [11] and in experiment [8] was inactive.
In the case of `CC(C)NCC(O)c1ccc(O)c(O)c1` (stereo not given), the outcome in experiment [1], in [3], in [4], in experiment [5], in experiment [6] and in experiment [7] was inactive. For the same compound, the compound was called inactive in experiment [11], in experiment [13] and in [8]. In [12], the AC50 is 0.616 µM (active).
Regarding `CC(COCC(C)OC(=O)c1ccccc1)OC(=O)c1ccccc1` (stereo not given), the result in experiment [15], in experiment [10], in [3], in experiment [4], in [5] and in [6] was inactive. Besides, the outcome in experiment [7], in experiment [8] and in [14] was inactive. Moreover, the half-maximal activity concentration (AC50) in [9] is 7.06 µM (active) and 4.45 µM (active).
`CC(=O)O`: the result in [1], in [10], in [4], in experiment [5], in experiment [6] and in [7] was inactive. Besides, the call in [11], in experiment [8] and in experiment [9] was inactive.
